Laboratory results from PubChem BioAssay AID449762 (Southern Research Specialized Biocontainment Screening …, 2010).
The whole screen tested about 330,000 compounds, of which about 1,900 (0.58%) were called active. Not shown: some 4% with an inconclusive outcome. No stated cut-off is given here; in the data, inconclusive means inhibition above about 70% without an active follow-up result; inactive means below that. A selection follows. Results with a measured potency or affinity are listed apart.

Test: M. tuberculosis growth inhibition, HTS (AID 449762);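 further: bacterial growth assessed after seven days of incubation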
Settings: M. tuberculosis H37Rv growth inhibition, 7H9 media; at 25 µM; stronger effect = higher value

Row | Structure (SMILES) | inhibition
1 | C=CCOc1c(Cl)cc(CNc2nccs2)cc1OC | 56.1% (inactive)
2 | C=CCOc1ccc(CNc2nccs2)cc1OC | -5.03% (inactive)
3 | CCCOc1ccc(C(=O)N/N=C/c2c[nH]c3ccc(Br)cc23)cc1 | 1.55% (inactive)
4 | COc1ccccc1Nc1cc(C)nc2c(C)ccc([N+](=O)[O-])c12 | -0.28% (inactive)
5 | Cc1cc(Nc2ccccc2)c2c([N+](=O)[O-])cc(C)c(C)c2n1 | 6.4% (inactive)
6 | COC(=O)C1=C(COc2ccc(C=O)cc2OC)NC(=O)NC1c1cc(C)ccc1C (stereo not given) | -8.91% (inactive)
7 | Cc1cc(C)c2oc(=O)cc(CN3CCC(C)CC3)c2c1 | 5.8% (inactive)
8 | Cc1coc2c(C)c3oc(=O)c(CCC(=O)N4CCC(C(=O)NCCCC(=O)O)(c5ccccc5)CC4)c(C)c3cc12 | 5.29% (inactive)
9 | CC12CCC(C(=O)Nc3cccnc3)(CC1=O)C2(C)C (stereo not given) | -6.21% (inactive)
10 | O=C(NCC1CCCO1)c1ccc([N+](=O)[O-])o1 (stereo not given) | -10.8% (inactive)
11 | O=C(NN(c1ccccc1)c1ccccc1)c1ccc([N+](=O)[O-])o1 | 56.9% (inactive)
12 | C=CCn1c(SCC(=O)NCC2CCCO2)nc2scc(-c3ccccc3)c2c1=O (stereo not given) | -12.7% (inactive)
13 | CCOCCCNC(=S)NCCCNc1nc2cc3c(cc2cc1C#N)OCO3 | -2.17% (inactive)
14 | Cc1ccc(C(=O)/C=C/Nc2ccc(S(=O)(=O)Nc3cc(C)nc(C)n3)cc2)cc1 | 4.23% (inactive)
15 | CCOc1cc(/C=N/NC(=O)C(=O)Nc2cc(Cl)ccc2C)ccc1O | 5.58% (inactive)
16 | Cc1c(C(=O)NCc2ccccc2)cnn1-c1ccccc1 | 0.38% (inactive)
17 | CC(=O)c1cnn(-c2ccccc2)c1C | -0.96% (inactive)
18 | O=C(NN=C1CCCCCC1)c1ccc(Cl)s1 | -7.6% (inactive)
19 | O=C(Nc1ccc(N2CCN(C(=O)c3ccccc3F)CC2)cc1)c1cncc(Br)c1 | 32.6% (inactive)
20 | COc1ccc(NC(=O)CN(C)CC(=O)N(C)C2(C#N)CCC(C)CC2)cc1 (stereo not given) | 6.58% (inactive)

Row | Structure (SMILES) | inhibition
21 | O=C1Nc2ccccc2/C1=N\c1sc2c(c1C(=O)Nc1ccccc1)CCCC2 | -6.89% (inactive)
22 | COc1ccc(-c2noc(N3CCC(C(=O)Nc4ccccc4F)CC3)n2)cc1 | -6.51% (inactive)
23 | CSc1nc(C)c2c(n1)N(c1ccc(F)cc1)CC2 | 5.53% (inactive)
24 | COc1ccc(N2CCc3c(C)nc(SC)nc32)cc1 | 37.6% (inactive)
25 | Cc1cccc(NC(=O)Cn2nnc(-c3cccs3)n2)c1C | 4.16% (inactive)
26 | Cc1cc2ccccc2c(=O)n1CC(=O)NCC(=O)N1CCN(c2ccccc2)CC1 | 3.46% (inactive)
27 | CC12CCC(C(=O)N3CCCCCC3)(OC1=O)C2(C)C (stereo not given) | 0.66% (inactive)
28 | O=C(c1ccc2nc(N3CCOCC3)sc2c1)N1CCN(C(=O)c2ccco2)CC1 | -6.14% (inactive)
29 | O=C(c1ccc2nc(N3CCOCC3)sc2c1)N1CCCC1 | -5.7% (inactive)
30 | Cc1ccc(S(=O)(=O)N(C)c2ccc(OCC(=O)Nc3ccc(C(=O)N(C)C)cc3)cc2)cc1C | -1.34% (inactive)
31 | Cn1cc(C(=O)N/N=C/C2=C(N3CCOCC3)C(=C/c3ccc([N+](=O)[O-])cc3)/CC2)ccc1=O | 2.15% (inactive)
32 | COc1cc(C(=O)NC(=S)Nc2ccc3[nH]c(=O)[nH]c3c2)cc(OC)c1OC | 5.44% (inactive)
33 | COCCCN1C(=O)C(=O)/C(=C(/O)c2ccc(OC)cc2)C12C(=O)N(C)c1ccccc12 (stereo not given) | 0.02% (inactive)
34 | O=C(/C=C\c1cccs1)c1c(O)ccc2ccc(=O)oc12 | 69.8% (inactive)
35 | CCN(CC)S(=O)(=O)c1ccc2oc(SCC(=O)NCc3ccccc3)nc2c1 | -7.94% (inactive)
36 | CCN(CC)S(=O)(=O)c1ccc2oc(SCC(=O)NC3CC3)nc2c1 | -7.6% (inactive)
37 | COC(=O)C1=C(C)N(c2ccc(OC)cc2)C(=O)/C1=C\c1cccs1 | -1.06% (inactive)
38 | CC(=O)c1ccc(OCC(=O)c2cc(C)n(-c3ccc4c(c3)OCO4)c2C)cc1 | -1.32% (inactive)
39 | O=C(c1cc(Br)ccc1Cl)N1CCN(c2ncccn2)CC1 | 6.19% (inactive)
40 | COCCN(C(=S)Nc1cccc(C)c1C)C(C)c1ccco1 (stereo not given) | 4.25% (inactive)

Row | Structure (SMILES) | inhibition
41 | CCCNC(=O)C(Cc1ccccc1)NC(=O)c1ccc(C(C)(C)C)cc1 (stereo not given) | -2.64% (inactive)
42 | CC(=O)C1=C(O)C(=O)N(c2cccc(Br)c2)C1c1ccc(Br)cc1 (stereo not given) | 1.06% (inactive)
43 | COc1ccc(-c2noc(CSc3nc(-c4ccccc4)cc(=O)[nH]3)n2)cc1 | -1.49% (inactive)
44 | CC1CCC2(CC1)N=C(N)Nc1nc3ccccc3n12 (stereo not given) | 11.2% (inactive)
45 | NC1=NC2(CCCC2)n2c(nc3ccccc32)N1 | 1.5% (inactive)
46 | c1ccc(-c2cc3c(ccc4nonc43)nn2)cc1 | -0.15% (inactive)
47 | O=C(O)c1cc(-c2ccccc2)nc2ccccc12 | -1.59% (inactive)
48 | COc1cc(C(=O)NCC(c2cccs2)N2CCOCC2)cc(OC)c1OC (stereo not given) | 7.52% (inactive)
49 | COc1ccc2c(c1)O/C(=C\c1ccco1)C2=O | -4.09% (inactive)
50 | CCC(=O)Oc1ccc2c(c1)O/C(=C\c1ccco1)C2=O | 6.29% (inactive)
51 | Cc1ccccc1OCC(O)Cn1c(N2CCCCC2)nc2c1c(=O)[nH]c(=O)n2C (stereo not given) | 6.49% (inactive)
52 | Cc1cc(C)nc(-n2ncc3c2CC(c2ccccc2C)CC3=O)n1 (stereo not given) | 3.74% (inactive)
53 | Cc1ccc(-c2cc(-c3ccc(C)cc3O)[nH]n2)cc1 | 17.4% (inactive)
54 | Cc1ccc(O)c(-c2cc(-c3ccccc3F)[nH]n2)c1 | 33.9% (inactive)
55 | O=C1CN(C(=O)COC(=O)CCC(=O)c2ccc(F)cc2)c2ccccc2N1 | -6.63% (inactive)
56 | CCOCCn1c(CN2CCN(C(=O)c3ccco3)CC2)nc2c1c(=O)n(C)c(=O)n2C | 5.24% (inactive)
57 | COc1cc(C(=O)OC2CC3CCC2(C)C3(C)C)ccc1OC(C)=O (stereo not given) | -10.7% (inactive)
58 | O=c1cc(-c2ccccc2)nc(Cc2c(Cl)cccc2Cl)[nH]1 | 8.31% (inactive)
59 | COCc1cc(=O)[nH]c(Cc2c(Cl)cccc2Cl)n1 | 3.62% (inactive)
60 | O=C(NCc1ccccn1)C(=O)Nc1cc2c3c(c1)CC(=O)N3CCC2 | 5.14% (inactive)
